Compounds with a hit are over-represented: about 2.7% of the library has one in this group of screens.
KDM5B inh: blocks human KDM5B histone demethylase activity | KDM5B demethylase, FDH-coupled NADH fluorescence (FDH is formaldehyde dehydrogenase) | hit rate 2.6% among 220,000 | Potency, µM (doses to about 57.7 µM), hits mostly inhibitors | Q9UGL1 | AID 1347165; active = well fitted inhibition curve with a large enough effect; inconclusive = small, poorly fitted or top-dose-only effect; inactive = no such curve, though single readings can be large or run the other way; also: potency is read from the fitted curve at half-maximal effect; 0% is about no effect; nearly all actives have a fitted effect of over 70% in size
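qHTS format, multiple compound concentrations. Buffer 50 mM HEPES pH 7.5/0.01% Tween-20; 200 nM KDM5BΔAP final; 10 min compound preincubation; substrate-mix levels 12.5 µM peptide, 25 µM α-KG, 0.25 mM NAD⁺; 30 min RT; ΔRFU.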
IP6K1 inhibitor: blocks human inositol hexakisphosphate kinase 1; activity change, % (series mostly up to about 58 µM); IP6K1 kinase, ADP-Glo luminescence, 2 h; hits give low values; hit rate 0.81% among 140,000; Q92551; in the data active = activity change below about -25%; also: % is scaled to controls: 0 for no effect and ±100 for the full control effect
Target sequence (Q92551 whole entry, looked up): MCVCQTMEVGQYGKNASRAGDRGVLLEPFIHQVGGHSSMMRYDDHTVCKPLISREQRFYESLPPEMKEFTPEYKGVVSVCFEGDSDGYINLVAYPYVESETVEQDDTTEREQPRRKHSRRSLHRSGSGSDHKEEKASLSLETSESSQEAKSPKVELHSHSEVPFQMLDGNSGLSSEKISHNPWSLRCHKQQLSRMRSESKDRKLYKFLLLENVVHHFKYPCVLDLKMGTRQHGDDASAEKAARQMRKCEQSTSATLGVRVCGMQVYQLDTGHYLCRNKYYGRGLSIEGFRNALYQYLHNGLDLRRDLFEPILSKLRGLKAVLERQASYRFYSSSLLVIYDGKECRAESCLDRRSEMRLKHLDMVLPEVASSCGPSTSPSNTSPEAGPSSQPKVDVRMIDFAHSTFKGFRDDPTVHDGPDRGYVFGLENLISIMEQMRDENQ
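ADP-Glo luminescence measures ADP made by human IP6K1 during a 2 h RT reaction with ATP/IP6 (mix at 1.3 mM/130 uM); top library doses 57.5 and 19.1 uM final.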
* hit, by the source's call; i = inactive; ? = inconclusive; . = no result given; ! = a repeat was not active.

SMILES | KDM5B inh | IP6K1 inhibitor
COc1ccc(CC(=O)N2CCc3nc4cc[nH]n4c(=O)c3C2)c(Cl)c1 | ? | 14
COCCOc1ncccc1-c1noc([C@@H]2CCCN2Cc2ncc[nH]2)n1 | i | 0
O=C(CN(c1ccc(Cl)cc1Cl)S(=O)(=O)c1ccccc1)N1CCCC1 | i | .
N#CCCNc1ccc(Br)cc1 | i | .
COc1ccccc1-c1nc(C(=O)NCc2ccc(F)cc2)n2ccncc12 | 89µM* | -12
COc1ccc(-c2ccc3c(c2)C(=O)N2CCN(C(=O)CC(C)(C)C)C[C@@H]2C(=O)N3)cc1 | 28µM* | 7
O=C(CCc1ccnc(N2CCOCC2)c1)Nc1ccc2c(c1)OCO2 | ? | 7
Cc1noc2c(-c3cccnc3N(C)C)cc(-c3ccccc3)nc12 | 32µM* | -19
COc1ccc(Nc2nc(-c3c(C)noc3C)cc3cc(CO)oc23)cc1OC | ? | 8
Cc1c(S(=O)(=O)N2CCCC2c2ccc(F)cc2)cnn1C(F)F (configuration not stated) | i | .
COCCNC(=O)C1(C)CN(Cc2ccccc2)Cc2ccc(NCC(C)C)nc21 (configuration not stated) | ? | 6
Fc1ccccc1OCC1CCCN(c2nccc(-c3cccnc3)n2)C1 (configuration not stated) | 28µM* | 0
COCCN1CCOc2nc(-c3ccc(Oc4ccccc4)cc3)ncc2C1=O | ? | -2
Cc1noc(-c2cccs2)c1C(=O)NCCC(c1ccccc1)c1ccccc1 | 35µM* | -20
COc1ccc2[nH]c3c(c2c1)CCNC31CCN(C(=O)C2CCOCC2)CC1 | 22µM* | 19
COC(=O)C(C)Oc1ccc2c(=O)c(-c3ccc4c(c3)OCCO4)coc2c1 (configuration not stated) | i | .
CN1Cc2cccn2CC1CNC(=O)Cc1ccccc1 (configuration not stated) | 18µM* | -8
COc1ccc(-c2nc(Cn3c(-c4ccc(Cl)cc4)nc(C)c(CCO)c3=O)c(C)o2)cc1 | i | -1
CC1(COc2ccccc2)COc2ccc(C(=O)NCc3cccs3)cc2N1 (configuration not stated) | 32µM* | 13
CC(Oc1ccccc1)C(=O)NCc1nnc2ccc(-c3ccc(F)cc3)nn12 (configuration not stated) | ? | 19
CC(C)c1ccc(C(=O)NCCC2=CCCCC2)cc1 | i | .
O=C(NC1CC1)c1ccc2cncn2c1 | 32µM* | -1
N#Cc1cccnc1N1CCN(Cc2cn(-c3ccccc3)nn2)CC1 | 22µM* | -12
O=C(C1CC(=O)N(c2n[nH]c3cccc(F)c23)C1)N1CCN(c2cccc(Cl)c2)CC1 (configuration not stated) | ? | -12
COc1cccc(-c2cn3c(n2)N(C(=O)c2ccoc2)CCC3)c1 | ? | 7
SMILES | KDM5B inh | IP6K1 inhibitor
CCC(C(=O)N1CCN(c2ccccc2)CC1)n1nc(C)n2c(cc3sccc32)c1=O (configuration not stated) | i | -8
N#Cc1ccccc1NC1=CC(=O)CC(c2ccccc2)C1 (configuration not stated) | i | .
COc1cccc(-c2ccnc3nc(Cc4ccc(F)cc4)nn23)c1 | 25µM* | 13
Cc1cccc(C)c1OCc1cc(=O)n2c(-c3ccccc3)csc2n1 | i | -11
CCc1noc(-c2ccn3c(CNC(=O)c4cc(F)ccc4Cl)nnc3c2)n1 | 28µM* | 7
CCOCC1(C)COc2ccc(C(=O)NCc3cc(OC)cc(OC)c3)cc2N1 (configuration not stated) | 32µM* | 2
Cn1nccc1-c1ccc2ncn(-c3ccccc3)c(=O)c2n1 | 32µM* | 1
Cc1ccc(-c2cc3c(=O)n(CCNC(=O)c4ccoc4)ccn3n2)cc1C | ? | -10
COCCNC(=O)Cc1csc2nc(C)c(-c3cc(C)n(-c4ccccc4F)n3)c(=O)n12 | 28µM* | 19
CN(C)C[C@@H]1CN(c2ccccn2)C[C@H]1NC(=O)Cn1c(=O)oc2ccccc21 | 22µM* | 19
CC(C)c1cccc(C(C)C)c1NC(=O)N1CCc2c(c3cc(F)ccc3n2C)C1 | 25µM* | -3
CN1CCC(NC(=O)c2nc3nc(-c4ccccc4)c(-c4cccc(O)c4)cc3n2C)CC1 | ? | 6
Cc1ccc(CC(=O)NCc2nc(-c3cccc(C)c3)no2)cc1 | i | -15
CNCCN1C(=O)CC[C@H]2CN(C(=O)COc3cccnc3)CC[C@H]21 | i | -1
Cn1cc(Nc2ccc(Cl)cc2)c2nc(CN3CC[S+](=O)([O-])CC3)cn2c1=O | 28µM* | 14
Cc1nn(-c2ccccc2)c2c1C(C(C)C)N(C1CN(C(=O)Nc3ccccc3)C1)C2=O (configuration not stated) | . | 14
COCCNC(=O)c1ccc2c(c1)N(C)C(CC(=O)NCC(C)C)CO2 (configuration not stated) | ? | 16
COCCNC(=O)c1ccc2c(c1)N(C)C(CC(=O)Nc1ccc[nH]c1=O)CO2 (configuration not stated) | 28µM* | 3
CCCN1CCCCC12Cc1ccccc1CN(C(=O)CC)C2 (configuration not stated) | ? | -5
Cn1nnnc1SCCNCc1ccc(OCc2ccccc2Cl)cc1 | i | 6
CCOC(=O)C1CCN(C(=O)Cn2nc(C)n3c(cc4c(OC)cccc43)c2=O)CC1 | ? | -22
CC(C)C(CO)Nc1nc(Nc2cc(N)cc(Cl)c2)c2ncn(C(C)C)c2n1 (configuration not stated) | . | -8
Cc1nc2scc(CC(=O)NC3CC3)n2c(=O)c1-c1cc(C)n(-c2ccc(C(C)C)cc2)n1 | ? | 27
CC(C)C(=O)/C(C#N)=C\c1ccc(OCc2cccc(F)c2)cc1 | i | .
c1ccc2c(-c3nc4ccncc4[nH]3)c[nH]c2c1 | 40µM*! | 14
SMILES | KDM5B inh | IP6K1 inhibitor
Cc1cccc([S+](=O)([O-])N2CCC3(CC2)OCCN(CC2CC2)C3=O)c1 | i | 3
COc1cccc(-c2cc(C3CCN(C(=O)Nc4ccc(F)cc4F)CC3)[nH]n2)c1 | i | -1
CC(C)c1noc(-c2cccn3c(CNC(=O)c4ccccc4Cl)nnc23)n1 | 10µM* | -2
CC(C)c1ccc2oc(-c3cccc(NC(=O)c4cccnc4)c3)nc2c1 | i | .
Cn1c2c(c3cc(F)ccc31)CN(C(=O)Nc1cccc(F)c1)CC2 | ? | -4
Cn1cnc(S(=O)(=O)NCC2Cn3cccc3CN2Cc2ccccc2)c1 (configuration not stated) | 28µM* | -3
O=C1N(C2CCOCC2)CCCC12CCN(c1ccc(Cl)cn1)C2 (configuration not stated) | 28µM* | 3
CN(C)Cc1ccc(-c2cc3c(ccn3Cc3ccncc3)c(N3CCOCC3)n2)cc1 | 40µM* | -12
N#C/C(=C\c1ccc(OC(=O)c2ccccc2)cc1)C(=O)Nc1ccccc1 | i | .
COc1ccc2c3c1C1COC(=O)N1CC3=CC(C)(C)CO2 (configuration not stated) | . | 4
O=C(c1nc(-c2cccnc2)no1)N1CCN(c2ccccc2)CC1 | i | .
Cn1cc(C(=O)N2CCN(C(=O)c3ccccc3)CC2)c2ccccc21 | i | .
Cc1ccc(C(=O)N2CCC(N3C(=O)c4c(c(C)nn4-c4ccccc4)C3C(C)C)CC2)cc1 (configuration not stated) | . | 12
CC(=O)N1CCN(S(=O)(=O)c2ccc(C(=O)NCc3ccc(OCC(F)(F)F)cc3)cc2)CC1 | i | .
C=CCn1c(N2CCN(Cc3cccc(Cl)c3)CC2)nc2c1c(=O)[nH]c(=O)n2C | i | .

Compound activity deposited in PubChem BioAssay by National Center for Advancing Translational Sciences (NCATS).
